Screens as filed in PubChem BioAssay.
mHTT CaM bind: mutant huntingtin-calmodulin interaction inhibitors – biochemical, AlphaScreen, primary screen. P42858. AlphaScreen His-mHTT/GST-CaM binding, luminescence. inhibition, % at 15 µM. 190,000 tested, 3.6% active. AID 1671202, 2021;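 note: 0% = both proteins with DMSO and 100% = one protein alone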
Pf apPOL inh: Pf-apPOL inhibitors, biochemical, fluorescence; Plasmodium falciparum apicoplast DNA polymerase (apPOL); Recombinant Pf-apPOL, molecular beacon fluorescence, 1.5 h; inhibition, % at 10 µM; 210,000 tested, 0.25% active
* = called active by the depositor; i = inactive; nt = no result given. Only some compounds are listed: those with a hit (about 3.6% of all), similar ones and a draw of the others. Cut-off read from the data, not from the text of the source: active = inhibition above about 50%; inactive = the rest.

SMILES | mHTT CaM bind | Pf apPOL inh
Oc1ccc(Nc2nc(-c3ccc(Cl)c(Cl)c3)cs2)cc1 | 98.0* | -4.2
O=C(c1csc(CN2CCN(c3ccccc3F)CC2)n1)N1CCCC1 | 6.9 | 2.3
N/C(=N\OC(=O)c1ccc(Br)cc1)c1ccccn1 | i | -7.7
COCCCNS(=O)(=O)c1ccc(NS(=O)(=O)c2ccc(C)cc2)cc1 | nt | -0.2
Oc1ccc2ccccc2c1C(c1cccs1)N1CCCCC1 (stereo not drawn) | nt | 6.3
O=C1C(=O)N(CCCCN2C(=O)C(=O)c3ccccc32)c2ccccc21 | 7.0 | 1.5
COc1cccc(C2=N/C(=C\c3ccco3)C(=O)O2)c1 | 4.0 | 61.4*
O=C1S/C(=C\c2cccs2)C(=O)N1c1ccccc1 | 6.0 | 2.1
Nc1ccc(S(N)(=O)=O)cc1 | -3.6 | nt
CCC(=O)N1CCc2cc(Br)cc(S(=O)(=O)N3CCCCC3)c21 | 4.0 | -3.7
COc1ccc2nc(N3CCCC(C(=O)NCCCN(C)C4CCCCC4)C3)sc2c1 (stereo not drawn) | 10.0 | 4.1
O=C1CCCC2=C1C(c1cccs1)c1c(nc(SCc3ccccc3F)[nH]c1=O)N2 (stereo not drawn) | 41.0 | -4.9
O=[N+]([O-])c1cc(S(=O)(=O)Nc2ccc3oc4c(c3c2)CCCC4)ccc1Cl | 75.0* | -9.3
CC1CCC2(CC1)NC(=O)N(CC(=O)Nc1ccc(Cl)cc1)C2=O (stereo not drawn) | -0.5 | -5.8
Oc1cccc(CNc2ccc(F)c(Cl)c2)c1 | 18.7 | -5.2
O=C(CSc1ncc(-c2ccc(Br)cc2)[nH]1)Nc1cc(F)ccc1F | 34.0 | -7.9
CC(=O)c1cccc(NC(=O)c2cc3c(n2C)CCN(Cc2cccc(F)c2)C3)c1 | 59.6* | -1.5
CCOC(=O)c1cccc(NC(=O)N2CCC3(CC2)Nc2cc(F)ccc2-n2cccc23)c1 | 67.9* | -2.3
CC(=O)Nc1ccc(S(=O)(=O)Nc2ccc(C)cc2Br)cc1 | -2.3 | -6.9
COc1cc(N2Cc3ccccc3C2)ccc1C=O | 72.2* | -4.9
O=C(O)CC(NCc1ccc(Cl)c([N+](=O)[O-])c1)c1ccco1 (stereo not drawn) | 2.0 | 26.9
Cc1ccc(C2=NN(C(=O)CN3CCOCC3)C(c3ccc(Cl)cc3)C2)cc1C (stereo not drawn) | 14.6 | 1.2
CC(=O)C1=C(C)NC(C)=C(C(C)=O)C1c1cccc([N+](=O)[O-])c1 | nt | -7.6
OC(CN1CCNCC1)Cn1c2ccccc2c2ccccc21 (stereo not drawn) | 1.0 | 3.3
CCCCCC(=O)N1C[C@@H](O)[C@H](n2cc(C3CC3)nn2)C[C@@H]1c1ccc(OC)cc1 | 25.7 | -3.1
SMILES | mHTT CaM bind | Pf apPOL inh
COc1ccc(C(=O)N2CCc3cn(C)c4cccc(c34)C2)cc1F | 32.0 | -3.3
CCc1cccc(N2C=C(C#N)S(=O)(=O)c3ccc(Cl)cc32)c1 | -3.4 | -6.5
O=C1OC(c2ccc(Cl)cc2)=N/C1=C\C=C\c1ccco1 | 68.0* | 3.8
O=C(NCc1ccccn1)c1cnn(-c2ccc(Cl)cc2)c1C(F)(F)F | 6.2 | -10.8
C=C1CCN([C@@H](CC(C)C)C(=O)NCCCc2ccccc2)S(=O)(=O)c2ccccc21 | 64.6* | -1.0
Nc1ccc2nc(Cc3nc4ccc(N)cc4[nH]3)[nH]c2c1 | 79.0* | -5.8
O=C(CSCc1ccccc1)NCCCn1nc(-c2cccnc2)ccc1=O | -6.6 | -5.6
CCOc1ccc(C(=O)NCc2ccco2)cc1[N+](=O)[O-] | 2.4 | 6.0
CN1CCN(C(=O)CN(c2cccc([N+](=O)[O-])c2)S(=O)(=O)c2ccccc2)CC1 | 0.4 | -5.3
CSc1cccc(NC(=O)c2ccc(C)c([N+](=O)[O-])c2)c1 | 14.4 | 3.2
Cc1ccc(S(=O)(=O)N2CCC(C(=O)Nc3cccc([N+](=O)[O-])c3)CC2)cc1 | -1.9 | -3.1
O=C(NCCCn1nc(-c2ccc(Cl)cc2)ccc1=O)C1CCCC1 | -8.7 | -24.7
O=C(NCCOc1ccc(F)cc1)c1cc(C2CC2)on1 | -24.4 | -37.2
O=C(Nc1nc2c(s1)CCCC2)c1ccc([N+](=O)[O-])o1 | 18.0 | 64.0*
Nc1ccc2nc(-c3ccc(N)c(Cl)c3)[nH]c2c1 | 66.0* | 14.5
CCCc1oc2cc(OCC(=O)OC)c(CC)cc2c(=O)c1-c1ccc2c(c1)OCCCO2 | -1.1 | -0.8
C=C(C)CN(CC)C(=O)C1CCN(CC(C)c2ccccc2)CC1 (stereo not drawn) | -2.4 | -1.4
COc1cccc(C2=NC(C(C)C)NC(c3cc(Cl)ccc3O)C2)c1 (stereo not drawn) | 52.0* | -6.4
